Compound activity deposited in PubChem by several laboratories.
Shown are actives, neighbours in structure and some others; about 2% of the full set was active somewhere.
Jurkat NFkB inh = inhibitors of the PMA/ionomycin-induced NF-kB reporter in Jurkat cells. AID 435003. inhibition, % at 4 µM. actives 0.53% (n = 330,000). PMA/ionomycin-induced NF-kB luciferase reporter, luminescence; in the data active = inhibition above about 50%
697 NFkB inh = lowers PMA/ionomycin-induced NF-kB signal in 697 B cells. actives 0.33% (n = 330,000). AID 435022. inhibition, % at 4 µM. 697 B-cell NF-kB luciferase reporter, 16 h; in the data active = inhibition above about 35%
Beta apoptosis = beta cell apoptosis inhibition; actives 0.8% (n = 300,000); INS-1E cytokine-induced death, ATP luminescence, 48 h; percent of positive-control rescue, neutral wells zero; protection from apoptosis, % (no concentration beside the values);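 active = Every replicate reaches about 75%, or at least half do and their mean reaches it too, limit read from the data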;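 note: 0% = cytokine-treated negative control wells and 100% = positive control rescue; higher means more ATP so stronger rescue from cytokine killing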
Shn3 3UTR inh = Schnurri-3 reporter inhibition in Clone20 osteoblasts | Clone20 osteoblast Shn3 3'UTR firefly luciferase, 24 h | inhibition, % at 12.5 µM | actives 0.52% (n = 360,000) | AID 588674;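 active = mean inhibition of at least 75% with every replicate also reaching 75%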;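 note: 0% = median of neutral control wells and 100% = pilot-screen positive control compound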
Calb FLC = affects C. albicans growth with fluconazole. C. albicans CaCi-2 (fluconazole-resistant clinical isolate) + fluconazole, Alamar Blue growth, 48 h. growth inhibition, % (concentration not given with the values). actives 0.57% (n = 300,000). AID 1979;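 active = growth inhibition above about 58% in most replicates, limit read from the data, passing the limit was not always enough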;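 note: all wells also contain fluconazole at 8 µg/ml as a sub-toxic cotreatment; 0% = median of DMSO wells and 100% = median of geldanamycin control wells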
* marks the source's active call; other numbers are inactive results; ? = inconclusive; · = not tested or not shown.

SMILES	Jurkat NFkB inh	697 NFkB inh	Beta apoptosis	Shn3 3UTR inh	Calb FLC
COc1ccc(C(c2nnnn2Cc2ccccc2)N2CCC(n3c(=O)[nH]c4ccccc43)CC2)cc1 (centres undefined)	·	·	·	-11	·
CCCCn1c(=O)c(C(=O)Nc2ccccc2)c(O)c2ccccc21	-23	-27	22	30	-36
COc1cc(CN2CCN(c3cc(C)ccc3C)CC2)ccc1O	-4	-23	108*	34	-20
O=C1NCN(c2ccccc2)C12CCN(C(c1nnnn1C1CCCC1)C1CC1)CC2 (centres undefined)	·	·	·	-3	·
O=C1C(=O)c2ccccc2-c2ccccc21	34	15	121*	117*	·
Cc1ccccc1-[n+]1c(-c2ccccc2)cc(-c2ccccc2)cc1-c1ccccc1	16	-11	100*	30	112*
Cc1cc([N+](=O)[O-])c2ccccc2[n+]1[O-]	25	13	115*	?	?
COc1ccc(-c2nc3ccccc3c(=O)n2-c2ccc(OC)cc2)cc1	0	14	0	-11	34
CCC1CN2CCc3cc(OC)c(OC)cc3C2CC1CC1NCCc2c1[nH]c1ccc(O)cc21 (centres undefined)	·	·	·	92*	·
CC(N)C(=O)NC1C2C(=C(O)CC(O)C2O)C(=O)OC1(C)C(Cl)Cl (centres undefined)	·	·	·	96*	·
Nc1c(Cl)cc([N+](=O)[O-])cc1Cl	21	11	3	6	5
Nc1ccccc1-[n+]1c(-c2ccccc2)cc(-c2ccccc2)cc1-c1ccccc1	-5	12	39	0	87*
Cc1ccccc1[N+](=O)[O-]	10	9	5	-8	·
CC(=O)OC1CCC2(C)C(=CC(=O)C3C2CCC2(C)C(OC(C)=O)CCC32)C1 (centres undefined)	·	·	·	4	·
COc1ccc(-n2c(O)c(C(C)=NCc3ccc4c(c3)OCO4)c(=O)[nH]c2=O)cc1	6	5	·	7	2
C=C(C=O)CC1CC(O)[C@]2(C)OC3C[C@@H]4OC5C[C@]6(C)O[C@]7(C)CCC8OC9C[C@]%10(C)OC(/C(C)=C\CO)C(O)CC%10OC9CC(C)C8OC7CC6O[C@]5(C)C/C=C\C4OC3CC2O1 (some centres undefined)	-3	4	4	-4	·
Cc1ccc(-c2cc(-c3ccccc3)cc(-c3ccccc3)[n+]2-c2ccc(C(=O)O)cc2)cc1	4	12	-8	-5	-12
NC(N)=N/N=C/c1ccc(N2CCOCC2)cc1	49	8	-1	8	8
CCCCCn1c(=O)c(C(=O)NC(C)c2ccccc2)c(O)c2ccccc21 (centres undefined)	-13	16	109*	?	-4
Cc1ccc(CN(Cc2ccccc2)C(=S)NCC(=O)N2CCC3(CC2)OCCO3)o1	-1	-40	-4	-21	-5
O=C(NCc1cccnc1)Nc1ccc([N+](=O)[O-])cc1	9	-10	81*	22	5
Cc1cc([N+](=O)[O-])c(Cl)cc1NC(=O)C(C)C	11	15	3	3	-4
Cc1oc2ccc(OC(=O)N(C)C)cc2c1C(=O)OC(C)C	5	7	-2	11	107*
COC(=O)C1=C(c2ccc3ccccc3c2)C[C@@H]2CC[C@H]1N2C(=O)NCC1CC1	8	2	12	89*	·
O=c1[nH]c2ccccc2n1C1CCN(C(CCc2ccccc2)c2nnnn2Cc2ccccc2)CC1 (centres undefined)	·	·	·	85*	·
SMILES	Jurkat NFkB inh	697 NFkB inh	Beta apoptosis	Shn3 3UTR inh	Calb FLC
COC(=O)C1=C(c2cc3ccccc3o2)C[C@@H]2CC[C@H]1N2C(=O)N1CCOCC1	29	-19	2	25	-6
O=[N+]([O-])c1cccc(NP(=O)(N2CC2)N2CC2)c1	·	·	·	-8	·
O=C(OCc1ccccc1)N1CCC2CC1c1cc(N3Cc4ccccc4-n4nncc4C3)ccc12 (centres undefined)	·	·	·	-171	·
O=P(Oc1ccccc1)(Oc1ccccc1)N1CCN(c2ccc(F)cc2)CC1	-1	-10	78*	-22	-2
CCOC(=O)c1c(-c2ccc(OC)cc2)oc2ccc(OC(=O)N(C)C)cc12	-19	-2	3	40	-34
O=C(c1ccccc1)C(CN1CCCC1)c1ccccc1 (centres undefined)	·	·	92*	?	93*
O=c1[nH]c2ccccc2n1C1CCN(C(c2cccs2)c2nnnn2Cc2ccccc2)CC1 (centres undefined)	·	·	·	85*	·
CCn1nc(-c2ccccc2)nc2c(=O)n(C)c(=O)nc1-2	16	-101	108*	8	90*
